Holding throughout (parameters): scale not given: direction of the effect not stated beside the values
Test [1] has as its target Protein translocase subunit SecA (Escherichia coli (strain K12)) (UniProt P10408). The test can be described thus: Assay to Identify E. coli SecA ATPase Inhibitors. The format is functional. The note with it: 30 µM.
Test [2] concerns the target T1, Ubiquitin-activating enzyme e1, putative (Leishmania donovani (strain BPK282A1)) (UniProt E9BSI1).
T1 sequence (whole entry): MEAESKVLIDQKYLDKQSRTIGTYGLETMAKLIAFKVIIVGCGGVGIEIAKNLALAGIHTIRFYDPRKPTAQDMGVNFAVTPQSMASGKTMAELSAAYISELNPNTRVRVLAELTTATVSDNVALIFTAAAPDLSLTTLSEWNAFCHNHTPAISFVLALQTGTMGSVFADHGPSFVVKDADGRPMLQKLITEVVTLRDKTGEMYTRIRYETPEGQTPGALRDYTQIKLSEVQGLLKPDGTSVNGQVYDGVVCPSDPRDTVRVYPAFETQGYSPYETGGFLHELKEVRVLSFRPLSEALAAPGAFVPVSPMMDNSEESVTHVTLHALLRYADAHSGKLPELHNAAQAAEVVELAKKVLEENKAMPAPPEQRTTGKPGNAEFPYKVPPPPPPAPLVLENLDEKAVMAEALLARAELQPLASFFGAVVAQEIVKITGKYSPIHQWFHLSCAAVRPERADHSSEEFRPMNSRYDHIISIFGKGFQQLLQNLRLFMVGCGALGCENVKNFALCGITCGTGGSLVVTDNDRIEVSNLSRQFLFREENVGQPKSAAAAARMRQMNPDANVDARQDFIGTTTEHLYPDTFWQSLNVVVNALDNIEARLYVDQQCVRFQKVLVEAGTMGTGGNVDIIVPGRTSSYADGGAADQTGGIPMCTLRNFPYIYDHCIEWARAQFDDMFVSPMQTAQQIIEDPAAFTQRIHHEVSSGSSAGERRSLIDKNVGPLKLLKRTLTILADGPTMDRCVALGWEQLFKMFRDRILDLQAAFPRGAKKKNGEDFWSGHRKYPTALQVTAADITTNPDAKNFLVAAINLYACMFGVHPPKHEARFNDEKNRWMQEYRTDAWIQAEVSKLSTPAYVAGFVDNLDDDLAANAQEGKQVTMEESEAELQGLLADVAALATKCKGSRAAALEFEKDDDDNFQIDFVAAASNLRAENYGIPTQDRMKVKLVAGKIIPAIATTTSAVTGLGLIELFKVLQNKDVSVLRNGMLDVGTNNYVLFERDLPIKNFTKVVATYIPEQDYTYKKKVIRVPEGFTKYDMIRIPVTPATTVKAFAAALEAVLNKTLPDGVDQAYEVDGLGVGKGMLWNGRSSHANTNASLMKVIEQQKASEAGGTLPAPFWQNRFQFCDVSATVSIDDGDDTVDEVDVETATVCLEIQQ
The test can be described thus: Leishmania donovani Ubiquitin Activating Enzyme (LdE1). The format is functional. Particulars: 30 µM.

For test [3], the target named is AMP-activated protein kinase, AMPK (Homo sapiens) (UniProt P54646+O43741+P54619+Q9UGJ0+Q9Y478+Q13131+Q9UGI9). The test can be described thus: AMP-dependent Kinase enzyme assay. An in vitro enzyme assay that detects ADP turnover that is directly proportional to AMPK activity. This uses naive AMPK that is activated during the assay with MK-8722. The format is functional. Particulars: 30 µM.

Test [4] has as its target Sialic acid-binding Ig-like lectin 9 (Homo sapiens) (UniProt Q9Y336). The test can be described thus: Hs-Siglec9 ALPHAscreen SOP 20170721. Particulars: 10 µM. (In general: In Alpha technology, singlet oxygen from a donor bead excites a nearby acceptor bead.)
Test [5] relates to Trypanosoma cruzi. The test can be described thus: Trypanosoma cruzi phosphomannomutase and mannose-1-phosphate guanylyltransferase assay. The note with it: 10 µM. The format is functional.
The target in test [6] is T2, Arginase-2, mitochondrial (Homo sapiens) (UniProt P78540).
T2 sequence (whole entry): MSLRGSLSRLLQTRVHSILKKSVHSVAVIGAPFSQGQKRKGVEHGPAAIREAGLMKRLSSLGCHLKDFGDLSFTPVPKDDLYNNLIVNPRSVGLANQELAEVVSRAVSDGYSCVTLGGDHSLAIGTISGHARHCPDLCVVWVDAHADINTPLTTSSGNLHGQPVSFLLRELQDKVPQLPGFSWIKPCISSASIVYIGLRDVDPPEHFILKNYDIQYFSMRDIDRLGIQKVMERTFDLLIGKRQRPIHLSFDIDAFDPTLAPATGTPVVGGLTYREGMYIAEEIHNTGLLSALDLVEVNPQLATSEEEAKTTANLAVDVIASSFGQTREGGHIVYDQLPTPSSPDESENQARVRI
The test can be described thus: in vitro enzyme assay to detect the production of urea directly proportional to the activity of Arginase II. Note: in the data most compounds retested in dose-response had high values. The class given is functional. The note with it: 33.3 µM.

For test [7], the target named is T3, Proteasome subunit beta (Trypanosoma cruzi) (UniProt O96673).
T3 sequence (whole entry): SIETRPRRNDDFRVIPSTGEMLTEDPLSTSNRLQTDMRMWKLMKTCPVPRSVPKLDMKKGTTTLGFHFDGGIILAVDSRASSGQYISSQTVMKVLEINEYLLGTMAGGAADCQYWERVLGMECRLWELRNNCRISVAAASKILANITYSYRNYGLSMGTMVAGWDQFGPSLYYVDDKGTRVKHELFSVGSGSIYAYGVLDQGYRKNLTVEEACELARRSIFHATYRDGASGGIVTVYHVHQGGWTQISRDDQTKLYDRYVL
The test can be described thus: Trypanosoma cruzi proteasome chymotrypsin-like activity (TcProtChymo) assay. Note: in the data most compounds retested in dose-response had high values. Particulars: 9.37 µM. The format is functional.

For test [8], the species on record is Homo sapiens. The experiment in a line: To identify inhibition of the IFN signalling (Jak-Stat) pathway via expression of an eGFP reporter gene under the control of an IFN-stimulated response element (ISRE) containing MxA promoter. The class given is functional. The note with it: 30 µM. In general terms: In a reporter assay the amount or activity of a reporter protein is the signal.

Test [9] concerns the target T4, Tyrosyl-tRNA synthetase, putative (Trypanosoma cruzi (strain CL Brener)) (UniProt Q4DSP6).
T4 sequence (whole entry): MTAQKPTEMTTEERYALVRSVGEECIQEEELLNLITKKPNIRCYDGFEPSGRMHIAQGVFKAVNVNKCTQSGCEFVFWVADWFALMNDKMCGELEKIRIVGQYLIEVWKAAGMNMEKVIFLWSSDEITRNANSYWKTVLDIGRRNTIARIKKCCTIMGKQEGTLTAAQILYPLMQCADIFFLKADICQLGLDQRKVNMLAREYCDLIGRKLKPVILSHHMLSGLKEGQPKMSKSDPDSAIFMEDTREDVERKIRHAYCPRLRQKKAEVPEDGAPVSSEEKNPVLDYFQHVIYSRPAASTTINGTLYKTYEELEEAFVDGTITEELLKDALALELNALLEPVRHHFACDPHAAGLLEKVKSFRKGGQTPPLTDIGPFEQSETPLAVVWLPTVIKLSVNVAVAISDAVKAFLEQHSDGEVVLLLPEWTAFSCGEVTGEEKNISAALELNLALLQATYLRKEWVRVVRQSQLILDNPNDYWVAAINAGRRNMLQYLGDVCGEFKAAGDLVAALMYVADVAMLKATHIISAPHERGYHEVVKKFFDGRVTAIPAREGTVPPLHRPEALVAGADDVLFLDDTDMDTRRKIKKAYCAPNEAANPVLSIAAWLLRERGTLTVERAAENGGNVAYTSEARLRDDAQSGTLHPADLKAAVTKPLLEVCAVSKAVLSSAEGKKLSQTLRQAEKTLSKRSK
The test can be described thus: Trypanosoma cruzi tyrosyl tRNA synthetase (TcYRS) _High Tyrosine SOP. Note: in the data most compounds retested in dose-response had high values. The class given is functional. Particulars: 30 µM.

Test [10] has as its target T4, Tyrosyl-tRNA synthetase, putative (Trypanosoma cruzi (strain CL Brener)). The experiment in a line: Trypanosoma cruzi tyrosyl tRNA synthetase (TcYRS) SOP. The format is functional. Particulars: 30 µM.
The target in test [11] is Chromo domain-containing protein 1 (Saccharomyces cerevisiae (strain ATCC 204508 / S288c) (Baker's yeast)) (UniProt P32657). The test can be described thus: ScCHD-1 Enzyme Inhibition Assay. Note: in the data most compounds retested in dose-response had high values. The format is functional. Particulars: 30 µM.
Sequence of Chromo domain-containing protein 1 (Saccharomyces cerevisiae (strain ATCC 204508 / S288c) (Baker's yeast)) (P32657 whole entry, the tested form may be a part): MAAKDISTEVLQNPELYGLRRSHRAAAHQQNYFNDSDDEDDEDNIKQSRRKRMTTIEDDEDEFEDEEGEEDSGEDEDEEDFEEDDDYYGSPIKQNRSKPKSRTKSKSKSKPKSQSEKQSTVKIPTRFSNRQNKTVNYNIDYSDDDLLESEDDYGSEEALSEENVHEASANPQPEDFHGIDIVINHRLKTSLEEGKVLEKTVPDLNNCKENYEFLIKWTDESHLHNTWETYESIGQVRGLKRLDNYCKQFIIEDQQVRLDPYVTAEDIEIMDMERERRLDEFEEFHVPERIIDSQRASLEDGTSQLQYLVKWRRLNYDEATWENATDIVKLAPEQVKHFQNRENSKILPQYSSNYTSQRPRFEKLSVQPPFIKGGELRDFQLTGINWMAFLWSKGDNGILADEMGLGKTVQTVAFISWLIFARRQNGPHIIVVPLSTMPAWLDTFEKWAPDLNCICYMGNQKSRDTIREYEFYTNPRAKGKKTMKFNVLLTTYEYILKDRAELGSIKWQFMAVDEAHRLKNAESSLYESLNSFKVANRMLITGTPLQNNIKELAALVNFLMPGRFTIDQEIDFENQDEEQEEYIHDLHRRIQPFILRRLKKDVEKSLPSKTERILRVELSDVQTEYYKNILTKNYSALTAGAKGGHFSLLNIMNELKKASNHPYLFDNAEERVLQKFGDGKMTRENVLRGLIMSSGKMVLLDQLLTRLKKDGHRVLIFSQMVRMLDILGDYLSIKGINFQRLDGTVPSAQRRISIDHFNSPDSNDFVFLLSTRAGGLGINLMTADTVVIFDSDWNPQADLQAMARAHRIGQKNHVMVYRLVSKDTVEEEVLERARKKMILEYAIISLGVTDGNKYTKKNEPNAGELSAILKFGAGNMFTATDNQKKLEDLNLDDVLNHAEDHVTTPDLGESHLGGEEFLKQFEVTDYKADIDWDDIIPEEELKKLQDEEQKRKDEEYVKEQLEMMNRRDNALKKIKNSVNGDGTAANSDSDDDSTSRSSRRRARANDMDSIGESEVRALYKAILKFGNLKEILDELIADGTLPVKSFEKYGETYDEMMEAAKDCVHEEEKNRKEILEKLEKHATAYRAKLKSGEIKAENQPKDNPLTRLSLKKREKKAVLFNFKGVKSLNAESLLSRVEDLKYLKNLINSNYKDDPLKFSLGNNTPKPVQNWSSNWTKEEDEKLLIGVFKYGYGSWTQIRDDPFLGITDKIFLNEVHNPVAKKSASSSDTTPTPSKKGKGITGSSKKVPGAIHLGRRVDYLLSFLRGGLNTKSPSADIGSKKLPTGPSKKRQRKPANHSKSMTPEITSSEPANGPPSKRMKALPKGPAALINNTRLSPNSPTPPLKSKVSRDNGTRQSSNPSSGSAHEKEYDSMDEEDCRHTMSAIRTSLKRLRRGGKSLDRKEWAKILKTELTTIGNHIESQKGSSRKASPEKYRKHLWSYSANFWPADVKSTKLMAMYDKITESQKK

For some assays here: Entries with a potency or affinity are not part of this list.

Our source for the Percent Effect values is ChEMBL document CHEMBL3988442, “University of Dundee, Small-Polar-MMV Screening Library” (2021).

Sequence of Protein translocase subunit SecA (Escherichia coli (strain K12)) (P10408 whole entry): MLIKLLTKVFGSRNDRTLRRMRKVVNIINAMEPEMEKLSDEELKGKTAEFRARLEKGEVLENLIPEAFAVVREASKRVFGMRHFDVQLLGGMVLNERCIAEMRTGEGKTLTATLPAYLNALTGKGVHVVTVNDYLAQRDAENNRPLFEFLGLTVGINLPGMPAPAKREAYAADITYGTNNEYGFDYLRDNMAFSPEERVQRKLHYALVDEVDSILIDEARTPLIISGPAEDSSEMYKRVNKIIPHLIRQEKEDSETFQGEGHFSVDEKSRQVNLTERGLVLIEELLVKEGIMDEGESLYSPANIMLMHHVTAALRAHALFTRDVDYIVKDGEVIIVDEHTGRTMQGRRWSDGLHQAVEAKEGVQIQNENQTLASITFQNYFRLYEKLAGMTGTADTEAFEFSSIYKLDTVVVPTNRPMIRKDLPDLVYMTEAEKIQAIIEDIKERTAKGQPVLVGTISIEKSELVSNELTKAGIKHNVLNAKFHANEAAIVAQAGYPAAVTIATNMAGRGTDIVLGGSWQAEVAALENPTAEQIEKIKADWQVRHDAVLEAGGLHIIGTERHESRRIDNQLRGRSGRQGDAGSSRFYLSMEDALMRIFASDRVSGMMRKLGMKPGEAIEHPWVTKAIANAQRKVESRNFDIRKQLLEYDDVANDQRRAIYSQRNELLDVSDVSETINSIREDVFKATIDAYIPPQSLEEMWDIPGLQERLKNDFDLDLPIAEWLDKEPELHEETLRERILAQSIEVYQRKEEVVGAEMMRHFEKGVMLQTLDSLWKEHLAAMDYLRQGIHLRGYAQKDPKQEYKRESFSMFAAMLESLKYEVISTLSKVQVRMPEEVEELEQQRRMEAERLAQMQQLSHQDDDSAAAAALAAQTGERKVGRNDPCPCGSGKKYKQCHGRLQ
Sequence of Sialic acid-binding Ig-like lectin 9 (Homo sapiens) (Q9Y336 whole entry): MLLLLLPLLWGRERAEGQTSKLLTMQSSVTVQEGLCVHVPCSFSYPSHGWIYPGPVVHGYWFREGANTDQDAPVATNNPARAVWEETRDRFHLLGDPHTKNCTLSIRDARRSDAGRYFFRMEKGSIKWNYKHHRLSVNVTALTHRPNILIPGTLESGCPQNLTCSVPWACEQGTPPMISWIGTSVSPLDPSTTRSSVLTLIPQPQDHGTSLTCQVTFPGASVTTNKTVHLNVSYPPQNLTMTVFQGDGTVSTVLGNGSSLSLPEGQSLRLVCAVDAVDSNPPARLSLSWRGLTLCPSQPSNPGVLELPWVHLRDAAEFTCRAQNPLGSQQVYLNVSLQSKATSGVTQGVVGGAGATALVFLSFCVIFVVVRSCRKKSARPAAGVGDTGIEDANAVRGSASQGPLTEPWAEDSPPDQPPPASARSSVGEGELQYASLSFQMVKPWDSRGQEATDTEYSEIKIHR

On to `CCOCC(=O)N1CCC(Oc2ccc(Cl)cn2)CC1`, for which the Percent Effect in test [1] was -0.654%; in [2], 7.79%; in [3], 2.32%; in [4] it was 8.91%; in test [5] it was -0.888%; in test [6], 4.52%. Also, the Percent Effect in [7] is 25.9%; in test [8], 21.4%; in test [9], 8.47%; in [10], 8.97%; in test [11], -8.06%.
On to `O=S(=O)(Nc1cnn(C2CCOCC2)c1)c1ccc2c(c1)CCO2`, for which the Percent Effect is -1.97% in test [1]; -2.6% in [2]; -19.5% in [3]; 5.92% in test [4]; -0.296% in test [5]; -9.68% in test [6]. Besides, the Percent Effect in test [7] was 12%; in test [8] it was 13%; in test [9], 1.06%; in test [10], -1.28%; in [11] it was -7.66%.
Take `O=C(NCCCn1cncn1)N1CCCC(N2CCCC2)C1` (stereo not given): the Percent Effect in [1] is -3.14%; in test [2] it was 21.1%; in [3] it was -6.64%; in test [4], -3.21%; in test [5], 3.01%; in test [6] it was 2.3%. Further, the Percent Effect in test [7] was 13.4%; in test [8], 14.6%; in [9] it was 5.39%; in [10] it was 19.5%; in test [11], -10.5%.
In the case of `CCCN(C(=O)c1ccccn1)c1nc2c(s1)CCc1c-2cnn1C`, the Percent Effect in test [1] was 3.44%; in test [2] it was 60.8%; in [3] it was -62.8%; in test [4], 3.48%; in test [5] it was 0.988%; in test [6] it was 15.6%. Further, the Percent Effect is 17.5% in test [7]; 32.7% in test [8]; -6.45% in test [9]; -6.49% in test [10]; -6.45% in test [11].
In the case of `CCN1CCC(NC(=O)CN2CCCC2Cn2cncn2)CC1` (stereo not given), the Percent Effect in [1] is -0.772%; in [2], 6.33%; in [3], -1.15%; in test [4] it was -1.21%; in test [5], -5.64%; in test [6] it was 0.645%. In addition, the Percent Effect is 8.92% in test [7]; 4.26% in [8]; 3.12% in test [9]; 2.53% in test [10]; -22.4% in [11].
Take `Cc1nc(C)n(CC2CCCN2CCOc2ccc(C#N)cc2)n1` (stereo not given): the Percent Effect in [1] was -3.7%; in test [2] it was 2.53%; in [3], -2.42%; in test [4], 10.4%; in test [5] it was 7.27%; in test [6], 1.9%. The Percent Effect is 1.06% in [7]; 17.9% in test [8]; 6.4% in test [9]; 11.4% in test [10]; -5.17% in test [11].
On to `O=C(C1CCOCC1)N1C[C@@H]2[C@@H](C1)OCC(=O)N2Cc1ccncc1`, for which the Percent Effect in [1] is -1.9%; in test [2] it was -2.74%; in test [3], -1.14%; in test [4] it was 7.63%; in [5] it was 1.19%; in test [6], -0.399%. For the same compound, the Percent Effect in test [7] is 4.2%; in test [8], 2.13%; in [9] it was 2.08%; in [10], -6.17%; in test [11], -1.66%.
As for `O=C1COc2c(cccc2C(=O)N2CCCCC2Cn2cccn2)N1` (stereo not given), the Percent Effect in test [1] was -1.42%; in [2], 10.4%; in [3] it was 2.71%; in [4], 5.65%; in test [5], -2.84%; in [6] it was 3.16%. In addition, the Percent Effect in [7] was 14.6%; in [8] it was 10.8%; in [9] it was 6.67%; in test [10], 11.8%; in test [11], -12.7%.
As for `CN(C)c1ncc(CN2CCOC(C(=O)Nc3ccccc3)C2)cn1` (stereo not given), the Percent Effect in [1] is -0.531%; in test [2], 16%; in test [3], 2.21%; in [4], -8.34%; in test [5], 2.36%; in [6], 71.6%. Also, the Percent Effect was 18.6% in [7]; 23.5% in test [8]; 3.19% in [9]; 14.1% in [10]; -7.74% in test [11].
As to `CNc1nc(C)c(C(=O)N2CCCCC2CN2CCCCCC2)s1` (stereo not given), the Percent Effect is -4.61% in test [1]; 21.3% in [2]; -1.92% in test [3]; 0.892% in test [4]; 3.74% in test [5]; -1.63% in [6]. Further, the Percent Effect is 8.72% in test [7]; -1.85% in [8]; 11.7% in [9]; 19.2% in [10]; -9.37% in test [11].
